The list is not random: actives were taken first. Their share in the collection is about 8.1%.
SW480 rerep – DNA re-replication induction in SW480 cells. 340,000 compounds, 1.8% hits. AID 624297. Potency, µM (doses to about 46.1 µM), usual class: activators. SW480 DNA re-replication, Hoechst DNA content imaging, 48 h; further: nearly all actives have a fitted effect of over 55% in size
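Treated cells incubate 48 hr (37 C, 5% CO2), are stained 40 min with Hoechst, and nuclear fluorescence is enumerated; a rise in nuclei with high DNA signal marks re-replication.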
MCF10A rerep – DNA re-replication induction in MCF 10a cells; Potency, µM (doses to about 46.1 µM), usual class: activators; MCF 10A DNA re-replication, Hoechst nuclear intensity, 48 h; AID 624296; 350,000 compounds, 2.9% hits; further: nearly all actives have a fitted effect of over 50% in size
KB-3-1 tox – KB-3-1 parental cell cytotoxicity | Potency, µM (doses to about 46.1 µM), most hits filed as cytotoxic | KB-3-1 viability, CellTiter-Glo ATP luminescence, 72 h | 400,000 compounds, 1.4% hits; further: nearly all actives have a fitted effect of over 60% in size
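Cells are dispensed, compounds pinned in, plates held at 37 °C for 72 h, then CellTiter-Glo is added and luminescence read after 10 minutes. Cell line: parental KB-3-1 in phenol-red-free DMEM, 10% FBS.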
KB-V1 cytotox – kills drug-selected multidrug resistant KB-V1 cells | KB-V1 MDR cells viability, CellTiter-Glo, 72 h | AID 1347076 | Potency, µM (highest dose often 46.1 µM), hits mostly cytotoxic | 400,000 compounds, 3.4% hits; further: nearly all actives have a fitted effect of over 60% in size
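Cells of the MDR subline KB-V1 are plated, dosed with compound at multiple concentrations, and incubated 72 h at 37 degrees C; CellTiter-Glo is then added and luminescence read after 10 min.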
ELG1 repair inh – blocks ELG1-dependent DNA repair in HEK293T cells; HEK293T ELG1-luciferase reporter, luminescence, 16 h; DNA damage induced by 5-fluorouridine; Potency, µM (top dose mostly 46.1 µM), hits mostly inhibitors; 330,000 compounds, 2.3% hits; AID 504467; further: nearly all actives have a fitted effect of over 55% in size
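DMSO vehicle served as the neutral condition. Each well held 2,000 cells given 5-fluorouridine plus compound; after 16 hr at 37 °C/5% CO2, ONE-Glo was added and luciferase measured 30 min later.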
A number is an active result; i = inactive; ? = inconclusive; nt = not tested or not shown; [ ] = remark or other dose. The call rests on the fitted dose curve; in most records, active means well fitted curve in the direction sought with a large enough effect; inconclusive means small, poorly fitted or top-dose-only effect, or another doubt; inactive means no such curve, though single readings can be large; an effect the other way counts as inactive or inconclusive.

SMILES	SW480 rerep	MCF10A rerep	KB-3-1 tox	KB-V1 cytotox	ELG1 repair inh
Cc1ccc(NC(=O)CCCCCC2NC(=O)NC2C)cc1 (stereo not drawn)	i	i	i	i	i
CCCn1nc(NC(=O)CC)c2cc3cccc(C)c3nc21	16µM	i	i	i	?
COC(=O)c1ccc2nc(-c3ccc(OC)c(OC)c3)c(Cc3ccsc3)n2c1	nt	nt	i	i	nt
O=C1Nc2ccccc2Cc2ccccc21	nt	nt	i	i	nt
CC(C)N(CCNC(=O)c1cn(C)c2ccc(S(=O)(=O)N(C)C)cc2c1=O)Cc1ccccc1	i	i	?	i	i
COc1cccc(CNc2nc(NCc3ccccc3)nc3ccsc23)c1	nt	nt	?	9.2µM	nt
Cc1ccc(NC(=S)N/N=C/c2c(Cl)cccc2Cl)c(C)c1	1.3µM	1.5µM	0.58µM	1.2µM	?
O=C(Nc1ccc2c(c1)OCCO2)C(c1ccccc1F)n1c(=O)c(-c2cc3ccccc3[nH]2)nc2ccccc21 (stereo not drawn)	nt	nt	i	i	nt
CN(C)c1ccc(/C=C/c2nc3ccccc3s2)cc1Cl	nt	nt	i	i	nt
Cc1nn(Cc2c(Cl)cccc2Cl)c(Cl)c1/C=N/NC(=O)c1cccnc1	?	21µM	i	i	?
O=C(COc1ccc(Cl)cc1Cl)Nn1c(=S)[nH]c2ncccc2c1=O	i	i	i	i	i
Cc1cc(NC(=O)C(C)SCC(=O)OCC(=O)N(Cc2ccccc2)C(C)(C)C)no1 (stereo not drawn)	i	i	i	i	i
COC(C(=O)Nc1ccc(NC(=O)C(OC)c2ccccc2)cc1)c1ccccc1 (stereo not drawn)	i	i	i	i	i
O=C(c1cccs1)N1CCc2c([nH]c3ccccc23)C1c1ccc(Cl)cc1 (stereo not drawn)	?	?	11.6µM	11.6µM	i
Cc1cc(C(=O)C(C)OC(=O)c2ccc(NC(=O)CC#N)cc2)c(C)n1-c1ccccc1 (stereo not drawn)	3.3µM	?	i	i	?
O=C(c1ccco1)N1CCN(C(=O)c2ccco2)CC1	nt	nt	i	i	nt
COc1ccc(-n2c3c(cc(C(=O)Nc4cccc(C)n4)c2=O)C(=O)CC(C)(C)C3)cc1	i	i	i	i	i
O=C(COc1ccc(Cl)cc1)N(Cc1ccccc1)c1nc(-c2ccccc2)cs1	i	i	i	i	?
CCN=C1S/C(=C\c2ccc(O)c(OCC)c2)C(=O)N1CC	?	?	i	18µM	?
Cc1ccc(NC(=O)CN(C)C(=O)CSc2nnc(N)s2)cc1	i	i	i	i	i
CC1=C(C(=O)NCc2cccc(F)c2)C2(CCCCCC2)OC1=O	nt	nt	i	i	nt
Cc1ccc(CCNC(=O)c2c(C)oc3ncn(CC(C)C)c(=O)c23)cc1	nt	nt	i	?	nt
C(#Cc1ccccc1)CN1CCCCC1	i	i	i	i	i
CCCCC(=O)Nc1nn(CC(C)C)c2nc3ccccc3cc12	?	?	i	16µM	i
Cc1ccccc1OCCSc1nnc(-c2cccs2)o1	nt	nt	i	i	nt
SMILES	SW480 rerep	MCF10A rerep	KB-3-1 tox	KB-V1 cytotox	ELG1 repair inh
Oc1ccc(-c2nc(-c3ccc(F)cc3)c(-c3ccncc3)[nH]2)cc1	3.5µM	i	?	i	i
CC(=O)n1cc([C@H]2C=C(C(=O)NCc3ccccc3)O[C@@H](OCc3ccc(CO)cc3)C2)c2ccccc21	i	18µM	i	i	?
CC(=O)Nc1nonc1-c1nc2ccccc2n1Cc1ccccc1	?	?	15µM	16µM	?
CN(C)C(=S)SCCn1c(N)nc(N(C)C)nc1=O	i	i	i	?	?
COC(=O)c1ccc(N2CCCCC2)c(NC(=O)c2ccco2)c1	i	?	i	i	23µM
CCc1ccc(NC(=O)C(C)OC(=O)/C=C/c2ccc(O)c(OC)c2)cc1 (stereo not drawn)	i	i	i	i	?
Clc1ccccc1Cn1c(/C=C/c2ccco2)nc2ccccc21	nt	18.4µM	?	13µM	i
COc1ccc(C(C)=O)cc1COc1ccc(-n2cnnn2)cc1	i	i	i	21µM	?
CS(=O)(=O)c1ccc2nc(NC(=O)c3cc(-c4ccccc4)nn3-c3ccccc3)sc2c1	i	i	i	i	7.3µM
Cc1ccc(S(=O)(=O)NCC(=O)N(CC(=O)NC(C)(C)C)Cc2ccc3c(c2)OCO3)cc1	i	i	i	i	i
CCOc1ccc(NC(=O)Cn2cc(S(=O)(=O)N3CCN(c4ccccc4F)CC3)c3ccccc3c2=O)cc1	nt	nt	i	i	nt
CCCc1nnc(NC(=O)Cn2c(=O)sc3ccccc32)s1	i	i	i	18µM	i

High-throughput results (PubChem)
